Compound activity from PubChem.
Sampled rows, rich in hits. Any-hit rate of the full collection: about 12%.
Sm TGR inh: qHTS Assay for the Inhibitors of Schistosoma Mansoni Peroxiredoxins; Schistosoma mansoni thioredoxin glutathione reductase (TGR), Q962Y6; purified TGR, DTNB reduction, TNB absorbance 405 nm; Potency, µM (series often up to 114 µM), usual class: inhibitors; 360,000 tested, 3% active; note: nearly all actives have a fitted effect of over 60% in size
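TGR 20 nM + NADPH 100 uM (dispensed conc.), cpd preinc 15 min RT; start with NADPH (500 uM addition) then DTNB (15 mM addition). Kinetic TNB absorbance, 405 nm filter. Four-parameter Hill fit across titration.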
SARS PLpro yeast: qHTS of Yeast-based Assay for SARS-CoV PLP; AID 485353, 2010; S. cerevisiae expressing SARS-CoV PLpro, growth rescue; Potency, µM (highest dose often 32.9 µM), usual class: activators; 330,000 tested, 0.19% active; calls by dose curve; note: nearly all actives have a fitted effect of over 55% in size
Pf growth 96h: Primary qHTS for delayed death inhibitors of the malarial parasite plastid, 96 hour incubation; P. falciparum luciferase reporter growth, 96 h; Potency, µM (titrated, usually from 28.7 µM), hits mostly inhibitors; 320,000 tested, 6.9% active; AID 504834, 2011
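Readout is luminescence from an integrated firefly luciferase in P. falciparum. Red cells, 2% hematocrit and 0.05% parasitemia final, were cultured with compound through two parasite generations (96 hours) at 37 C, 5% CO2.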
Pf growth 48h: Primary qHTS for delayed death inhibitors of the malarial parasite plastid, 48 hour incubation. P. falciparum luciferase growth in erythrocytes, 48 h. Potency, µM (series often up to 28.7 µM), actives largely listed as inhibitors. 310,000 tested, 5.9% active. AID 504832, 2011
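First compound was added to culture medium, then infected red cells at 0.1% parasitemia and 2% hematocrit (final). After incubation at 37 C under 5% CO2, luciferase detection reagent was dispensed and light output recorded.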
Hits are given with their value; i = inactive; ? = inconclusive; nt = not tested or not shown. Unless noted, calls come from the whole dose curve; as a rule, active = well fitted curve in the direction sought with a large enough effect; inconclusive = small, poorly fitted or top-dose-only effect, or another doubt; inactive = no such curve, though single readings can be large; an effect the other way counts as inactive or inconclusive.

SMILES	Sm TGR inh	SARS PLpro yeast	Pf growth 96h	Pf growth 48h
CC(=O)c1ccc(-n2nncc2C(C)(C)C)cc1	i	i	i	i
NNC(=O)c1ccc(CSc2cccc3cccnc23)cc1	i	i	i	i
Cc1cc(C)cc(N2C(=O)CC(Sc3ccccc3C(=O)O)C2=O)c1 (configuration not stated)	1.26µM	i	i	i
CC(C)CCNC(=O)c1onc(CSc2ccc(F)cc2)c1C(=O)NCCC(C)C	i	i	?	4.15µM
COc1cc2c(cc1OC)C(=S)NC1(CCCC1)C2	i	i	i	?
Cc1cccc(C(=O)OC(C)C(=O)Nc2ccc(S(=O)(=O)Nc3ncccn3)cc2)c1C (configuration not stated)	i	i	i	i
Nc1ccccc1SC1CC(=O)N(c2ccc3c(c2)OCO3)C1=O (configuration not stated)	i	i	i	i
CCOC(=O)C1=C(O)c2ccccc2C(=O)/C1=C\c1ccc(C)cc1	3.5µM	i	4.1µM	2.9µM
COc1ccc(N2CCN(C(=O)C(Cc3ccccc3)n3cccc3)CC2)cc1 (configuration not stated)	i	i	i	nt
COc1ccc2c(c1)CC1c3c(cc4c(c3-2)OCO4)CC[N+]1(C)[O-] (configuration not stated)	i	i	?	i
Cc1ccc(-c2nnc(Nc3ccc4c(c3)OCO4)c3ccccc23)cc1S(=O)(=O)NC(C)C	i	i	?	2.94µM
Cc1cc2nc(-c3ccc(OCc4ccccc4C)cc3)cc(C(F)(F)F)n2n1	i	nt	nt	nt
COc1cc([C@@H]2c3cc4c(cc3[C@@H](O)[C@H]3COC(=O)[C@H]23)OCO4)cc(OC)c1O[Si](C)(C)C(C)(C)C	i	i	8.28µM	7.38µM
C=CCSc1nc2nc(C)cc(C)n2n1	i	i	0.33µM	i
CC(C)CCNC(=O)c1onc(CSc2ccc(F)c(F)c2)c1C(=O)NCCC(C)C	i	i	10.4µM	11.7µM
CN(C(=O)CC1C(=O)NCCN1Cc1ccoc1)C1CCOCC1 (configuration not stated)	i	i	?	i
CN1CCN(/N=C/c2ccc(OCc3ccccc3)cc2)CC1	i	i	i	i
O=C(NC(=S)N1CCCCC1)c1csc([N+](=O)[O-])c1	i	i	5.22µM	14.7µM
Cc1ccc(O)c(CNc2ccccn2)c1	i	i	i	i
CCOC(=O)c1ccc(-n2c(CCC(=O)O)ccc2-c2cccs2)cc1	5.6µM	i	i	i
COc1ccc(NC(=S)NC(=O)/C=C/c2ccco2)c(OC)c1	?	i	?	i
Cc1cccc(N2C(=O)CC(Sc3ccccc3C(=O)O)C2=O)c1 (configuration not stated)	14.1µM	i	?	i
CCOc1ccc(OCC)c(NC(=O)CSc2nc3c(c(=O)n(C)c(=O)n3C)n2C(C)C)c1	i	i	3.29µM	4.15µM
COc1ccccc1CNS(=O)(=O)c1ccc(S(=O)(=O)NC2CC2)cc1	i	i	?	i
Cc1ccc2oc(-c3cccc(NC(=S)NC(=O)/C=C/c4ccco4)c3)nc2c1	i	i	i	i
SMILES	Sm TGR inh	SARS PLpro yeast	Pf growth 96h	Pf growth 48h
COc1cccc(N2CC(NC(=O)c3ccc4c(c3)OCO4)CC2=O)c1 (configuration not stated)	i	nt	nt	nt
C#CCOCCOCCOCCNc1nc(N2CCN(C(=O)Cn3cc(CCCN=C(N)N)nn3)CC2)nc(N2CCN(C(=O)Cn3cc(CCCN=C(N)N)nn3)CC2)n1	i	i	0.033µM	?
Cc1ccc(CNC(=O)c2ccc(-c3nc(CS(=O)(=O)c4ccc(C)cc4)c(C)o3)cc2)cc1	i	nt	nt	nt
CCOC(=O)c1noc2nc(C)n(CC(=O)Nc3ccc(Br)cc3C)c(=O)c12	i	nt	nt	nt
CC(C)NC(=O)c1ccc(COCC(F)(F)C(F)F)cc1	i	i	13µM	nt
OCCCc1ccc(O)c(O)c1	3.5µM	i	?	i
Cc1nn(Cc2ccc(Cl)cc2Cl)c(C)c1NC(=O)c1nn(C)cc1Cl	i	i	?	i
Nc1c(N(CCC2=CCCCC2)C(=O)Cc2ccc(F)cc2)c(=O)[nH]c(=O)n1Cc1ccccc1	i	i	?	9.3µM
Cc1sc2ncnc(Sc3nnnn3-c3ccc(Cl)cc3)c2c1C	?	i	?	8.28µM
Cc1cc(-c2nn(-c3ccccc3F)cc2CN2CCN(c3ccncc3)CC2)c(C)s1	i	i	?	4.1µM
COc1ccc(Cl)cc1S(=O)(=O)N1CCN(C)CC1	i	i	i	nt
Cc1ccc2c(c1)C1CN(C)CCC1N2C(=O)c1cccc(S(=O)(=O)N(C)C)c1 (configuration not stated)	i	i	i	i
O=C(O)c1ccccc1SC1CC(=O)N(c2ccc3c(c2)OCO3)C1=O (configuration not stated)	2.24µM	i	i	i
Cn1c(=O)c2c(nc(SCC(=O)c3ccccc3F)n2C)n(C)c1=O	i	i	1.85µM	i
CC(C)n1c(SCC(=O)Nc2ccccc2)nc2c1c(=O)[nH]c(=O)n2C	i	i	13.1µM	?
O=C(O)/C=C\C(=O)O	i	nt	i	i
COc1ccc(-c2nnc3ccc(SCC(=O)NCc4ccco4)nn23)cc1	40µM	i	i	?
O=C(CSc1nnc(-c2ccc(S(=O)(=O)N3CCCC3)cc2)o1)NCc1ccco1	45µM	i	nt	?
Cc1cc(C)n2nc(SCc3ccccc3)nc2n1	i	i	i	i
Cc1csc(NC(=O)CSc2nnc(-c3ccc(S(=O)(=O)N4CCCC4)cc3)o2)n1	i	i	nt	5.9µM
O=C(CCCNC(=O)c1ccc(Cl)cc1)Nc1ccc(Br)cc1	i	i	i	i
Cc1cc(-c2nc(C)c(-c3nnc(SCC(=O)Nc4cc(Cl)cc(Cl)c4)n3C)s2)no1	i	i	?	?
COc1ccccc1CNC(=O)c1ccc(-c2nc(CS(=O)(=O)c3ccc(C)cc3)c(C)o2)cc1	i	nt	nt	nt
CCOC(=O)CSc1nc2cc(OC)c(OC)cc2c2nc(-c3ccccc3)nn12	i	nt	nt	nt
C#CCOCCOCCOCCNc1nc(N2CCOCC2)nc(N2CCN(C(=O)Cn3cc(CCCN=C(N)N)nn3)CC2)n1	i	i	?	i
CN(C(=O)CC1C(=O)NCCN1Cc1c(F)cccc1Cl)C1CCOCC1 (configuration not stated)	50.1µM	i	i	i
Cc1ccc(C(=O)c2cnc3ccccc3c2-c2ccccc2)cc1	i	i	10.4µM	13.1µM
Cc1cc2cc(CCNC(=O)CCCc3ccccc3)c(=O)[nH]c2cc1C	i	i	i	i
